# Measured values taken from the supplement of paper PMC6331611.
# ± gives the standard deviation of the averaged measurements. The full ranking holds about 1,600 compounds; the median of “normalized intracellular growth (luminescence, IQM-normalized) in RAW264.7 macrophages” is about 1, and the lowest 2% start at about 0.43. This is one part of a sample in which the lowest values are shown more often than they occur.
# Test system: Salmonella enterica serovar Typhimurium SL1344
# Test: normalized intracellular growth (luminescence, IQM-normalized) in RAW264.7 macrophages (fraction of plate interquartile mean); higher = more bacterial growth (less inhibition)
# Conditions: 10 µM
SMILES,normalized intracellular growth (time point: T3 (3 h)),normalized intracellular growth (time point: Tfinal (~6 h))
CC/C=C\C/C=C\C/C=C\C/C=C\C/C=C\C/C=C\CCC(=O)O,0.977 ± 0.069,1.02 ± 0.09
CC(C)CCCC(C)NC(C)C (configuration not stated),1 ± 0.017,0.999 ± 0.11
NC(=O)C1(N2CCCCC2)CCN(CCCC(=O)c2ccc(F)cc2)CC1,0.984 ± 0.085,0.965 ± 0.16
CO/N=C1\CN(c2nc3c(cc2F)c(=O)c(C(=O)O)cn3C2CC2)CC1CN (configuration not stated),0.967 ± 0.014,1.15 ± 0.048
C[N+](C)(C)CC(O)CC(=O)[O-] (configuration not stated),0.978 ± 0.032,0.91 ± 0.16
C[C@H]1COc2c(N3CCN(C)CC3)c(F)cc3c(=O)c(C(=O)O)cn1c23,1.245 ± 0.0094,0.00765 ± 0.001
C#C[C@]1(OC(C)=O)CC[C@H]2[C@@H]3CCC4=CC(=O)CC[C@@H]4[C@H]3CC[C@@]21C,1.03 ± 0.046,0.972 ± 0.043
CCCCCCCCCCC[C@@H](C[C@@H]1OC(=O)[C@H]1CCCCCC)OC(=O)[C@H](CC(C)C)NC=O,0.987 ± 0.091,1.21 ± 0.048
CS(=O)(=O)c1ccc([C@@H](O)[C@@H](CO)NC(=O)C(Cl)Cl)cc1,0.925 ± 0.07,0.767 ± 0.047
COc1ccc2cc(C(C)C(=O)O)ccc2c1 (configuration not stated),1.04 ± 0.036,1.09 ± 0.089
CO/N=C(\C(=O)N[C@@H]1C(=O)N2C(C(=O)O)=C(C[N+]3(C)CCCC3)CS[C@H]12)c1csc(N)n1,1.01 ± 0.054,0.0358 ± 0.0021
CC1(C)S[C@@H]2[C@H](N3C(=O)[C@@H](c4ccccc4)NC3(C)C)C(=O)N2[C@H]1C(=O)O,1 ± 0.031,0.974 ± 0.056
CCn1cc(C(=O)O)c(=O)c2cc(F)c(N3CCNCC3)cc21,1.07 ± 0.028,1.19 ± 0.029
CO/N=C(\C(=O)N[C@@H]1C(=O)N2C(C(=O)O)=C(CSc3nc(=O)c(O)nn3C)CS[C@H]12)c1csc(N)n1,0.891 ± 0.022,0.311 ± 0.035
CN1CC(=O)NC1=N,1.03 ± 0.02,1.1 ± 0.1
CC(=O)c1ccc2c(c1)N(CCCN1CCN(CCO)CC1)c1ccccc1S2,1.04 ± 0.024,0.807 ± 0.11
CCCCC(CC)COC(=O)c1ccccc1O (configuration not stated),1.05 ± 0.055,0.89 ± 0.17
CCC(=O)O[C@H](CC(=O)O)C[N+](C)(C)C,1.06 ± 0.052,1 ± 0.028
C=C1c2cccc(O)c2C(=O)C2=C(O)[C@]3(O)C(=O)C(C(N)=O)=C(O)[C@@H](N(C)C)[C@@H]3[C@@H](O)[C@H]12,0.979 ± 0.029,0.103 ± 0.039
NC(=O)c1ccc([N+](=O)[O-])cc1Cl,1.06 ± 0.052,1.18 ± 0.017
COc1cc(/C=C/C(N)=O)cc(OC)c1OC,1.04 ± 0.084,1.03 ± 0.12

SMILES,normalized intracellular growth (time point: T3 (3 h)),normalized intracellular growth (time point: Tfinal (~6 h))
N[C@H]1C(O)O[C@H](CO)[C@@H](O)[C@@H]1O (some centres not stated),0.967 ± 0.045,0.999 ± 0.058
CN(Cc1cnc2nc(N)nc(N)c2n1)c1ccc(C(=O)NC(CCC(=O)O)C(=O)O)cc1 (racemic),1.05 ± 0.046,0.825 ± 0.024
COc1c(N2C[C@@H]3CCCN[C@@H]3C2)c(F)cc2c(=O)c(C(=O)O)cn(C3CC3)c12,1.41 ± 0.1,0.00827 ± 0.001
CN(C)c1ccc(C(=C2C=CC(=[N+](C)C)C=C2)c2ccc(N(C)C)cc2)cc1,0.8927 ± 0.0022,0.931 ± 0.03
CCCCCCCC/C=C\CCCCCCCC(=O)O.NCCO,1.05 ± 0.035,1.09 ± 0.041
O=C(O)c1cn(C2CC2)c2cc(N3CCNCC3)c(F)cc2c1=O,1.14 ± 0.019,0.0127 ± 0.00088
NCCC[C@H](N)C(=O)O,0.972 ± 0.048,0.966 ± 0.13
CC(=O)N[C@@H]([C@@H](O)[C@H](O)[C@H](O)CO)[C@@H](O)CC(=O)C(=O)O,1.02 ± 0.058,1.06 ± 0.24
CC1=C(C)C(=O)C(C(CCCCCC(=O)O)c2ccccc2)=C(C)C1=O (configuration not stated),0.994 ± 0.042,1.18 ± 0.085
C=C1c2c(Cl)ccc(O)c2C(=O)C2=C(O)[C@]3(O)C(=O)C(C(N)=O)=C(O)[C@@H](N(C)C)[C@@H]3[C@@H](O)[C@H]12.O=C(O)c1cc(S(=O)(=O)O)ccc1O,1.01 ± 0.065,0.0256 ± 0.0064
CC(C)(C)CC(C)(C)c1cc(Cc2cc(C(C)(C)CC(C)(C)C)cc(-n3nc4ccccc4n3)c2O)c(O)c(-n2nc3ccccc3n2)c1,1.02 ± 0.096,1.19 ± 0.3
CCn1cc(C(=O)O)c(=O)c2cc(F)c(N3CCN(C)CC3)cc21,1.11 ± 0.11,0.012 ± 0.0031
NCc1ccc(S(N)(=O)=O)cc1,0.686 ± 0.071,0.0766 ± 0.0043
Cl.N=C(N)NCCC[C@H](N)C(=O)O,1.05 ± 0.065,1.02 ± 0.092
CC1CCc2cc(F)cc3c(=O)c(C(=O)O)cn1c23 (configuration not stated),0.937 ± 0.026,0.389 ± 0.025
COc1ccc(C[C@H](N)C(=O)N[C@H]2[C@@H](O)[C@H](n3cnc4c(N(C)C)ncnc43)O[C@@H]2CO)cc1,0.993 ± 0.058,1.05 ± 0.16
CCc1cn([C@H]2C[C@H](O)[C@@H](CO)O2)c(=O)[nH]c1=O,1.09 ± 0.034,0.868 ± 0.01
C[C@@H]1O[C@@H](OC[C@H]2O[C@@H](Oc3c(-c4ccc(OCCO)c(OCCO)c4)oc4cc(OCCO)cc(O)c4c3=O)[C@H](O)[C@@H](O)[C@@H]2O)[C@H](O)[C@H](O)[C@H]1O,0.951 ± 0.034,0.746 ± 0.24
CN(C)[C@@H]1C(O)=C(C(=O)NCN2CCCC2)C(=O)[C@@]2(O)C(O)=C3C(=O)c4c(O)cccc4[C@@](C)(O)[C@H]3C[C@@H]12,0.973 ± 0.013,0.683 ± 0.41
O=C(O)CN(CCN(CC(=O)O)CC(=O)O)CC(=O)O.[Na+].[Na+].[Na+],1.03 ± 0.021,1.54 ± 0.093
